Experimental data reported in the supplement of paper PMC10849652.
About 8,800 targets were measured; listed, in parts, are those with a hit and a random draw of the rest. About 0.5% of all pairs of compound and target were hits. Unmarked numbers belong to inactive results.

How the values were obtained:
Assay in all cases: log2 fold change, soluble protein after heating vs DMSO (PISA); higher = thermal stabilisation; K562 lysate, 10 uM; active = over 0.2 and 3.5 SD of the protein, either way, in both replicates (recomputed)
[1] = compound: Cc1cn(-c2cc(NC(=O)c3ccc(C)c(Nc4nccc(-c5cccnc5)n4)c3)cc(C(F)(F)F)c2)cn1 [nilotinib]
How it was run: (§1)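 K562 pellets were dounce-homogenised in PBS pH 7.4 with 1 mM MgCl2, and the crude extract at 1 mg/mL protein was treated with 10 μM compound for 30 min. Aliquots were heated for 3 min across 48°C-58°C, pooled, and brought to 0.5% NP-40 at 4°C; soluble protein was the supernatant after 21,000xg for 90 min. Soluble protein was quantified by TMTpro 16plex LC-MS/MS with channel sums equalised, and reported as log2 fold change in thermal stability against DMSO controls, with values from duplicates.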

[2] = compound: Cc1nc(Nc2n[nH]c3c2CN(C(=O)N[C@H](CN(C)C)c2ccccc2)C3(C)C)c2sccc2n1
How it was run: as §1

[3] = compound: Cc1nc(Nc2ncc(C(=O)Nc3c(C)cccc3Cl)s2)cc(N2CCN(CCO)CC2)n1 [dasatinib]
How it was run: as §1

[4] = compound: Cc1ncc(-c2ccnc(Nc3ccc(S(C)(=O)=O)cc3)n2)n1C(C)C
How it was run: as §1

[5] = compound: Cn1cc(-c2ccc3c(c2)CCN3C(=O)Cc2cccc(C(F)(F)F)c2)c2c(N)ncnc21
How it was run: as §1

[6] = compound: Cn1cc(CNCC2CCN(c3ncc(C(=O)NO)cn3)CC2)c2ccccc21 [quisinostat]
How it was run: as §1

[7] = compound: Cn1cncc1[C@@](N)(c1ccc(Cl)cc1)c1ccc2c(c1)c(-c1cccc(Cl)c1)cc(=O)n2C [tipifarnib]
How it was run: as §1

[8] = compound: NC(=O)Nc1cc(-c2cccc(F)c2)sc1C(=O)N[C@H]1CCCNC1
How it was run: as §1

[9] = compound: NC(=O)c1cnc(N[C@@H]2CCCC[C@@H]2N)nc1Nc1cccc(-n2nccn2)c1
How it was run: as §1

[10] = compound: NC1(c2ccc(-c3nc4ccn5c(=O)[nH]nc5c4cc3-c3ccccc3)cc2)CCC1
How it was run: as §1

UniProt P68400, sequence (P68400 whole entry, looked up): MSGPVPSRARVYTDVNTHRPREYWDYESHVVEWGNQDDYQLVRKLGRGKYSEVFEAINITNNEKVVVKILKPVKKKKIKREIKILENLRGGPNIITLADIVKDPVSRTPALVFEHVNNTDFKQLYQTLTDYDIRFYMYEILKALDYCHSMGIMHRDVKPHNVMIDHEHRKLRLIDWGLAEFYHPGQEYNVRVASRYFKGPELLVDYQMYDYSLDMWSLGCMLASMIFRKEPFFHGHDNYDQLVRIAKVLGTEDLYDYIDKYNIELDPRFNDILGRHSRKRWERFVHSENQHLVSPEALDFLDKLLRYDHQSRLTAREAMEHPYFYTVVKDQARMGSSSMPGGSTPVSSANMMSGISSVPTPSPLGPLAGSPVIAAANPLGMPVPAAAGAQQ
UniProt Q92466, sequence (Q92466 whole entry, looked up): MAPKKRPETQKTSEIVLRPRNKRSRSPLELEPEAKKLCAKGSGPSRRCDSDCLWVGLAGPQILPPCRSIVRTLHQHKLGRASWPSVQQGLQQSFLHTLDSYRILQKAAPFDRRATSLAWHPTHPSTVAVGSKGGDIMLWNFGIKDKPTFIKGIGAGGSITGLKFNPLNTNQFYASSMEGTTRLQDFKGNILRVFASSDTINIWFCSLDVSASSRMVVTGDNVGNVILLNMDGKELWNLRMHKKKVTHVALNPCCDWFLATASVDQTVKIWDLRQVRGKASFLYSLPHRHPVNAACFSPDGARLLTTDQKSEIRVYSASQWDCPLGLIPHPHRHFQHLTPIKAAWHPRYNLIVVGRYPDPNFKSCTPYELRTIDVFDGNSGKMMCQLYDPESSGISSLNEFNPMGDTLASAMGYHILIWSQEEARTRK
UniProt O76075, sequence (O76075 whole entry, looked up): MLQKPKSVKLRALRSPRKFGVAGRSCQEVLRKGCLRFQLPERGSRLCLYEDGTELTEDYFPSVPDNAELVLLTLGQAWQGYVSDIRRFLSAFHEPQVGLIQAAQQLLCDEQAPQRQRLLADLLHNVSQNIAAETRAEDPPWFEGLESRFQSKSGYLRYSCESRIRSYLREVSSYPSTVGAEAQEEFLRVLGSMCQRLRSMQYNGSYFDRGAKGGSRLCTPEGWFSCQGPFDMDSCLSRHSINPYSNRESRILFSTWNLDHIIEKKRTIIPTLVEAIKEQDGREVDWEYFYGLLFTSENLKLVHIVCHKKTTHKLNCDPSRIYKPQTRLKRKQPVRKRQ
UniProt Q96MX0, sequence (Q96MX0 whole entry, looked up): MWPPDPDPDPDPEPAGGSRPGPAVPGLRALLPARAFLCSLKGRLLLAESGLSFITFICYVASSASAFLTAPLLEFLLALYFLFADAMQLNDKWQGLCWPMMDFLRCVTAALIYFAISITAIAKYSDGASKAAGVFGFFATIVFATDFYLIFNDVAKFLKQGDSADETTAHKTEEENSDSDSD
UniProt Q92989, sequence (Q92989 whole entry, looked up): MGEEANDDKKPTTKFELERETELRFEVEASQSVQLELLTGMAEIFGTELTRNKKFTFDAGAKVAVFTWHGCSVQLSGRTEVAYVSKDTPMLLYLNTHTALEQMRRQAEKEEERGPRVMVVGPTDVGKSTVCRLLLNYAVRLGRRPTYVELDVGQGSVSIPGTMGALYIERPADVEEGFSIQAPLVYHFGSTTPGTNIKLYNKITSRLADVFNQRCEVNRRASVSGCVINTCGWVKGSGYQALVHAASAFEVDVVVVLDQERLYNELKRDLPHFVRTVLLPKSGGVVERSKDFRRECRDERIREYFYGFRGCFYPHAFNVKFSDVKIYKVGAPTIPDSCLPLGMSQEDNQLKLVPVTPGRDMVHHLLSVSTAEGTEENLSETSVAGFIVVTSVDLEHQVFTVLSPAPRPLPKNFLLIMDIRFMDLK
UniProt Q6PJW8, sequence (Q6PJW8 whole entry, looked up): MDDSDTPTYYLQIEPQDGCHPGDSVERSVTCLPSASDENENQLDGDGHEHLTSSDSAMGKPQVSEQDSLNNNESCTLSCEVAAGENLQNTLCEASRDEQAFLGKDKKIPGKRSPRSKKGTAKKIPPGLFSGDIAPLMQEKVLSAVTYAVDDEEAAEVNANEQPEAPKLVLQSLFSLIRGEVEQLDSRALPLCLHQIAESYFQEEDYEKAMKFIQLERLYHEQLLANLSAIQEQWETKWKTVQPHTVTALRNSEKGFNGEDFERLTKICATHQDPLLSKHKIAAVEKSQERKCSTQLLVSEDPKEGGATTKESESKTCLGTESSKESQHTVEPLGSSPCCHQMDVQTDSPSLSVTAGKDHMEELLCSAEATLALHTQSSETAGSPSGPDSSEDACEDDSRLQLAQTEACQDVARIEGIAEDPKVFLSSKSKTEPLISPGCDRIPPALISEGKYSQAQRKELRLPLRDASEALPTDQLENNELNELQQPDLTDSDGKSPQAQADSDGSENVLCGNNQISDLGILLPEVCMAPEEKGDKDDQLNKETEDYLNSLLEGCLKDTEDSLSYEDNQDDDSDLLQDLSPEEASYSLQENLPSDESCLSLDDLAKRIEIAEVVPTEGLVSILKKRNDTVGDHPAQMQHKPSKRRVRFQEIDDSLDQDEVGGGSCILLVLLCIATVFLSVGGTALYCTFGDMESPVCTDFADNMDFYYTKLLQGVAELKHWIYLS
UniProt Q96LJ7, sequence (Q96LJ7 whole entry, looked up): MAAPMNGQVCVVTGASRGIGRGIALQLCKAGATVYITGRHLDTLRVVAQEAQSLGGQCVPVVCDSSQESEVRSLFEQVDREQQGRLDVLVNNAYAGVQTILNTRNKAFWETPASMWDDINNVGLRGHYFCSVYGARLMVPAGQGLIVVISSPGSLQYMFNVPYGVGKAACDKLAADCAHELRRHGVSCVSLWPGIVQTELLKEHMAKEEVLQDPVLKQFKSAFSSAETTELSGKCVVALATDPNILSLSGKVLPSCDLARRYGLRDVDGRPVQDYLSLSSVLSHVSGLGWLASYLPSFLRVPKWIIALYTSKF
UniProt Q96KC8, sequence (Q96KC8 whole entry, looked up): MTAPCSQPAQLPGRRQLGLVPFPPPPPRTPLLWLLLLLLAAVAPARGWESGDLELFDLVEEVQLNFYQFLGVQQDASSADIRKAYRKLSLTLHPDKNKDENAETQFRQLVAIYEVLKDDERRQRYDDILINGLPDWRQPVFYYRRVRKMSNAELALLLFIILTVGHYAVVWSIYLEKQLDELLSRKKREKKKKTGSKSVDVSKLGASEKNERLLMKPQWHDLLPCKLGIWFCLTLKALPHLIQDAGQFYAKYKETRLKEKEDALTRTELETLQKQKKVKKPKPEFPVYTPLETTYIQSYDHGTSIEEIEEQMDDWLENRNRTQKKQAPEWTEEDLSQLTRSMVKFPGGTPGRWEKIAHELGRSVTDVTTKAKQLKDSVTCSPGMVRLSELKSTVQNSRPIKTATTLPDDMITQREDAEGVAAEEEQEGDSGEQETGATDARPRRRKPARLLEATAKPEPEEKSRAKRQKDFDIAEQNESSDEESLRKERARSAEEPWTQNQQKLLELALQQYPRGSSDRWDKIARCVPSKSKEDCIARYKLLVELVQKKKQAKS
UniProt Q9NZN8, sequence (Q9NZN8 whole entry, looked up): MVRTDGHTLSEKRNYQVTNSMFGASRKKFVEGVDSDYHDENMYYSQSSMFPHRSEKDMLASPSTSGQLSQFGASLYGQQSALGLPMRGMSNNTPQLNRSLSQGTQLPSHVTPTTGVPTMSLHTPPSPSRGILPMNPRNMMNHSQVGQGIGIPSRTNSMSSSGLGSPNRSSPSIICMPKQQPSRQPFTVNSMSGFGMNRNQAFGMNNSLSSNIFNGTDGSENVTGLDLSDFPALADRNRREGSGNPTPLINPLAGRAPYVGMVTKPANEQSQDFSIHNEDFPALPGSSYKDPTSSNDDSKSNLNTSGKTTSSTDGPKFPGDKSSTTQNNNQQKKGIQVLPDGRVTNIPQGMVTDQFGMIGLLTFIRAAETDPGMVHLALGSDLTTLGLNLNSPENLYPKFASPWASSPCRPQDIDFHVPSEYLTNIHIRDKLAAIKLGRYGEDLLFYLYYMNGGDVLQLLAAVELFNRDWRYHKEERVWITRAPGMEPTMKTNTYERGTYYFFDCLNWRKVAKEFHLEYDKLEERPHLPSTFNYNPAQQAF
UniProt Q9H3Z4, sequence (Q9H3Z4 whole entry, looked up): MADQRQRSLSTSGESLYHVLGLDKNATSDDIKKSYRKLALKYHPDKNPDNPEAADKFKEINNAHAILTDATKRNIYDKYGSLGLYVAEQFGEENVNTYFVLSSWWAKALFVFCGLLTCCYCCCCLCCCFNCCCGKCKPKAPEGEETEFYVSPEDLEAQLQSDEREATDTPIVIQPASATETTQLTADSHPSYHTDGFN
UniProt Q8IWF6, sequence (Q8IWF6 whole entry, looked up): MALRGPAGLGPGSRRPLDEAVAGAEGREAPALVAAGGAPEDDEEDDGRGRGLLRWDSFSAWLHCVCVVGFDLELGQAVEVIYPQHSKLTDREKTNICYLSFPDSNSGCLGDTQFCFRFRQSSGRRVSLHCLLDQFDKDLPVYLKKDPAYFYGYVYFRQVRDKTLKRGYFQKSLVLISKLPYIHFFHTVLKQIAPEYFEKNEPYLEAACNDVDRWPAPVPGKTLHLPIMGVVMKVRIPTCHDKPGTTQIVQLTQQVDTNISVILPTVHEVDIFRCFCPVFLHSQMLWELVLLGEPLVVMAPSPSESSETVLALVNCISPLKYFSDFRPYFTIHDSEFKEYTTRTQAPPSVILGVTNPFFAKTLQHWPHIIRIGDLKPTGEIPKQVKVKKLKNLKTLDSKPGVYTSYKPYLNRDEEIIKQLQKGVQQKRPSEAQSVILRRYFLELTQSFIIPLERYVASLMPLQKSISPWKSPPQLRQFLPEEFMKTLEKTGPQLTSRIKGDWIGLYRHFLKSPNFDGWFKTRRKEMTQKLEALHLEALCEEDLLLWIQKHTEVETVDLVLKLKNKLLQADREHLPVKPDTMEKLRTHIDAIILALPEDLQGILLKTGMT
UniProt P61923, sequence (P61923 whole entry, looked up): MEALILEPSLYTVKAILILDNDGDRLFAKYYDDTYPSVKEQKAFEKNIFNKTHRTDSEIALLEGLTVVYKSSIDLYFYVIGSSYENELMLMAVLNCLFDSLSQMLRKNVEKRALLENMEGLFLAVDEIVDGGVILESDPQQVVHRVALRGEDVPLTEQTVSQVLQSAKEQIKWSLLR

Row | Target | log2 fold change [1] | log2 fold change [2] | log2 fold change [3] | log2 fold change [4] | log2 fold change [5] | log2 fold change [6] | log2 fold change [7] | log2 fold change [8] | log2 fold change [9] | log2 fold change [10]
1 | CMTM3 (UniProt Q96MX0) | 0.07 | 0.048 | 0.05 | 0.144 | 0.015 | 0.023 | -0.111 | -0.115 | -0.055 | -0.026
2 | CSNK1E (UniProt P49674) | -0.025 | -0.008 | 0.053 | 0.091 | -0.078 | -0.075 | -0.092 | 0.059 | 0.055 | -0.06
3 | DOCK8 (UniProt Q8NF50) | -0.007 | -0.023 | -0.045 | 0.04 | 0.058 | -0.053 | -0.033 | 0.032 | 0.016 | 0
4 | COG7 (UniProt P83436) | 0.02 | 0.007 | -0.089 | 0.011 | 0.024 | 0 | -0.001 | 0.033 | -0.019 | 0.001
5 | CTNND1 isoform 3 (UniProt O60716) | -0.027 | -0.02 | 0.006 | -0.017 | 0.009 | -0.065 | -0.06 | 0.027 | 0.065 | -0.065
6 | CSNK2A1 (UniProt P68400) | -0.022 | 0.061 | 0 | 0.058 | -0.029 | 0.049 | -0.013 | 0.019 | 0.003 | -0.068
7 | CLUH, A0A494C0R8 | 0.026 | 0.146 | 0.028 | -0.022 | 0.015 | -0.165 | -0.033 | 0.022 | -0.045 | 0.046
8 | CPT1A (UniProt P50416) | -0.012 | 0.049 | 0.015 | -0.022 | 0.008 | 0.308 (active) | 0.056 | -0.09 | -0.028 | -0.038
9 | DNAAF5 (UniProt Q86Y56) | -0.015 | 0.004 | -0.118 | -0.024 | 0.007 | -0.1 | -0.002 | 0.073 | 0.006 | 0.024
10 | DNAJC5 (UniProt Q9H3Z4) | -0.136 | -0.043 | -0.002 | 0.008 | -0.029 | -0.05 | 0.043 | -0.045 | 0.062 | 0.024
11 | COASY isoform 2 (UniProt Q13057) | -0.043 | -0.015 | -0.071 | -0.023 | 0.069 | -0.078 | 0.012 | 0.041 | -0.023 | -0.046
12 | DENND6A (UniProt Q8IWF6) | 0.012 | -0.009 | 0.053 | 0.017 | 0.095 | -0.084 | -0.041 | 0.018 | -0.032 | -0.011
13 | DDB2 (UniProt Q92466) | -0.027 | -0.024 | -0.033 | -0.044 | 0.02 | 0.028 | 0.026 | 0.021 | 0.006 | -0.003
14 | CLP1 (UniProt Q92989) | -0.029 | 0.039 | -0.037 | -0.039 | 0.119 | -0.065 | -0.011 | 0.029 | -0.027 | 0.026
15 | CYP24A1 (UniProt Q07973) | 0.036 | -0.029 | -0.049 | 0.015 | 0.008 | -0.33 | -0.018 | 0.04 | 0.068 | -0.161
16 | COPZ1 isoform 4 (UniProt P61923) | 0.012 | 0 | 0.015 | 0.088 | 0.023 | 0.289 | 0.002 | -0.029 | -0.103 | 0.037
17 | DNAJC1 (UniProt Q96KC8) | -0.03 | 0 | -0.09 | -0.012 | 0.016 | 0.04 | 0.004 | 0.026 | -0.028 | 0.028
18 | CNST (UniProt Q6PJW8) | 0.125 | 0.029 | 0.023 | -0.123 | 0 | -0.005 | 0.054 | -0.002 | 0 | 0.041
19 | CSNK2B (UniProt P67870) | 0.086 | -0.029 | -0.014 | 0.034 | -0.006 | -0.005 | -0.058 | 0.028 | 0.042 | -0.049
20 | CMIP (UniProt Q8IY22) | -0.034 | 0.023 | -0.063 | 0.016 | 0.008 | -0.052 | -0.045 | 0.075 | -0.008 | -0.036
21 | DHRS13 (UniProt Q6UX07) | 0.133 | 0.385 | 0.048 | -0.142 | 0.142 | 0.078 | -0.223 | -0.011 | -0.08 | -0.121
22 | CNOT2 (UniProt Q9NZN8) | 0.013 | -0.011 | -0.024 | 0.009 | -0.018 | -0.026 | -0.074 | 0.024 | 0.02 | -0.001
23 | DFFB (UniProt O76075) | 0.192 | -0.062 | 0.008 | 0.155 | 0.012 | 0.038 | -0.013 | -0.049 | 0.026 | -0.047
24 | DHRS1 (UniProt Q96LJ7) | -0.009 | -0.043 | 0.063 | -0.064 | -0.042 | 0.012 | 0.055 | -0.001 | 0.033 | -0.026
25 | DGCR8 (UniProt Q8WYQ5) | -0.01 | -0.002 | -0.061 | -0.029 | -0.02 | -0.007 | 0.03 | -0.032 | -0.048 | 0.003
26 | DOK1 (UniProt Q99704) | -0.019 | 0.05 | 0.014 | -0.103 | 0.023 | -0.032 | 0.048 | 0.07 | -0.055 | 0.018
